The values below come from article PMC7862700, “An all-to-all approach to the identification of sequence-specific readers for epigenetic DNA modifications on cytosine”.

Experiment in all cases: DAPPL (digital affinity profiling via proximity ligation, sequencing); 10 mM Tris-HCl pH 7.5, 50 mM NaCl, 1 mM DTT, 4% glycerol, room temperature, 30 min; GST-TFs on glutathione beads, 16-mer random dsDNA library, 0.1% formaldehyde crosslink after washing; high values mean tight binding
The target of one assay is T1, FLI1 (Homo sapiens, UniProt Q01543 1-452).
T1 sequence: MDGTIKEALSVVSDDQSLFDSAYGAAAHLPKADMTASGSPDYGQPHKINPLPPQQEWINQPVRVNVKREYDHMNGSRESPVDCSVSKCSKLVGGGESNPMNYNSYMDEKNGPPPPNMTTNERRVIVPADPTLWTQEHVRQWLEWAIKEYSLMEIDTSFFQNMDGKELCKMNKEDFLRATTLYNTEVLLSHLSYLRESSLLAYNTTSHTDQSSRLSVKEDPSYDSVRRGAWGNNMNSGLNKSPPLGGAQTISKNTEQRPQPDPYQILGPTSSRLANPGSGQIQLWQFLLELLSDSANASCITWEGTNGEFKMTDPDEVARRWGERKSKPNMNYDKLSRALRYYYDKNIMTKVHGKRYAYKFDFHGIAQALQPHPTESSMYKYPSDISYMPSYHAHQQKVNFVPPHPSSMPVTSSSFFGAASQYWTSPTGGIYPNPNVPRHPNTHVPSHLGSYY
The note with it: protein: recombinant; tags: N-terminal GST; dsDNA, one strand shown. An outline of the steps:
(§1)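 Beads coated with glutathione captured GST-fused human transcription factors that had been expressed in yeast, and the factors were then given DNA barcodes and pooled with a tag-only sample. The pools were incubated with 200 nmole of a random double-stranded 16-mer DNA library in Tris/NaCl/DTT/glycerol buffer for 30 min at room temperature, washed, crosslinked with 0.1% formaldehyde and proximity-ligated with BsaI/T4 ligase at 37 °C for 1 h. PCR amplification and Illumina NextSeq500 sequencing came last. Binding signal is each hexamer's read frequency for a factor divided by its frequency for the tag-only sample.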

A further assay addresses T2, ELK1 (Homo sapiens, UniProt P19419 1-428).
T2 sequence: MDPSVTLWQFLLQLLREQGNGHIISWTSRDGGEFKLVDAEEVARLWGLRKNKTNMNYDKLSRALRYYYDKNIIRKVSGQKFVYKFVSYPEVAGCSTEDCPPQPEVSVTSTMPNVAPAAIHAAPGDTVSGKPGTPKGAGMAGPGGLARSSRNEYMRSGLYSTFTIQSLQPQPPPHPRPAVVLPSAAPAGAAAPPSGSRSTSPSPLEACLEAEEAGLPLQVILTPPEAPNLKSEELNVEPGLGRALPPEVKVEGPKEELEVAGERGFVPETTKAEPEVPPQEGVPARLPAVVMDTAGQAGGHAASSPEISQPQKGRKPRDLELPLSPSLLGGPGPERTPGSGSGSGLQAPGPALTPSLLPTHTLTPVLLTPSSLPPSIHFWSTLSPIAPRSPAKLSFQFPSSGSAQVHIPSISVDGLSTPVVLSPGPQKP
The note with it: protein: recombinant; tags: N-terminal GST; dsDNA, one strand shown. In a few lines:
as §1

In the next assay the target is T3, GABPA (Homo sapiens, UniProt Q06546 1-454).
T3 sequence: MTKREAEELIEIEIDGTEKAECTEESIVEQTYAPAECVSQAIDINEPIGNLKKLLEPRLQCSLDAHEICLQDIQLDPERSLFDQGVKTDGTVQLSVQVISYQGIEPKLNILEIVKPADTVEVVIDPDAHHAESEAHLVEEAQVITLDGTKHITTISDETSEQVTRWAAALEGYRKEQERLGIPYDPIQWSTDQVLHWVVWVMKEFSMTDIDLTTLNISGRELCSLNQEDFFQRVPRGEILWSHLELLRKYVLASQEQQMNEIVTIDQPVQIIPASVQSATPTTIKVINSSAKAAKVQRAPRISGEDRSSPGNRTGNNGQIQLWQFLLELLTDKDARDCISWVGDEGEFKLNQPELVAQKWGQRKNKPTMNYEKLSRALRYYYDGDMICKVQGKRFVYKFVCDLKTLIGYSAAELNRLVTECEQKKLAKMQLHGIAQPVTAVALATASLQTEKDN
The note with it: protein: recombinant; tags: N-terminal GST; dsDNA, one strand shown. In a few lines:
as §1

A further assay concerns the target T4, ERG (Homo sapiens, UniProt P11308 1-479).
T4 sequence: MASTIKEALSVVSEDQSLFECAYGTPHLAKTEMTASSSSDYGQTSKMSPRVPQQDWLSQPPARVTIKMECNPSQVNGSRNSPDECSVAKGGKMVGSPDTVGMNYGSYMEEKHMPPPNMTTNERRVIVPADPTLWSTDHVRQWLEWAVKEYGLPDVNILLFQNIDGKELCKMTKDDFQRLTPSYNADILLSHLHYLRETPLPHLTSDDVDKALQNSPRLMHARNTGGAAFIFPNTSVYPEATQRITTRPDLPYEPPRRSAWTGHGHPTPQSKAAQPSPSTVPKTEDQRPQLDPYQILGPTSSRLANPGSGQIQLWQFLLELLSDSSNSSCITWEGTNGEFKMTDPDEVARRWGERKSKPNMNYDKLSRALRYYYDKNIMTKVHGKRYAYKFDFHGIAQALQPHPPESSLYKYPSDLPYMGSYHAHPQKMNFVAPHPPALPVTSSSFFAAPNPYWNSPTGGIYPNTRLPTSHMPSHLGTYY
As to conditions: protein: recombinant; tags: N-terminal GST; dsDNA, one strand shown. An outline of the steps: as §1

For a further assay, the target named is ELF1 (Homo sapiens, UniProt P32519 1-619). As to conditions: protein: recombinant; tags: N-terminal GST; dsDNA, one strand shown. In a few lines: as §1
Chain of ELF1 (P32519 whole entry): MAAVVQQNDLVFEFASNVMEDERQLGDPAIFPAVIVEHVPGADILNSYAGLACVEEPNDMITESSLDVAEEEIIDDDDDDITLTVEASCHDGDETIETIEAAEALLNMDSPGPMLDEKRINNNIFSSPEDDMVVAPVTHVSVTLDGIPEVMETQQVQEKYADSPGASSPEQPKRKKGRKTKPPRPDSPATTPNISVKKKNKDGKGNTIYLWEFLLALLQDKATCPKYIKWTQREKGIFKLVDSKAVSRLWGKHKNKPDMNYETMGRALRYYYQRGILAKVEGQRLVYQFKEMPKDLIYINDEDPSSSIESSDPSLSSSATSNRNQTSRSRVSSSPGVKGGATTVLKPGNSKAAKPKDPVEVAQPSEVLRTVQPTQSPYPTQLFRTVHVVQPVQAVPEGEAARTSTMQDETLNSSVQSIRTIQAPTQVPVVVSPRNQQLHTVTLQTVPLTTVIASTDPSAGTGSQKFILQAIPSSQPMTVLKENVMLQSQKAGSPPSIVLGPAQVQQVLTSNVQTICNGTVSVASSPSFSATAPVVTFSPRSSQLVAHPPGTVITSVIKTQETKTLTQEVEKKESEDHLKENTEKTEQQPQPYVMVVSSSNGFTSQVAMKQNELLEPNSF
For a further assay, the target named is T5, EHF (Homo sapiens, UniProt Q9NZC4 1-300).
T5 sequence: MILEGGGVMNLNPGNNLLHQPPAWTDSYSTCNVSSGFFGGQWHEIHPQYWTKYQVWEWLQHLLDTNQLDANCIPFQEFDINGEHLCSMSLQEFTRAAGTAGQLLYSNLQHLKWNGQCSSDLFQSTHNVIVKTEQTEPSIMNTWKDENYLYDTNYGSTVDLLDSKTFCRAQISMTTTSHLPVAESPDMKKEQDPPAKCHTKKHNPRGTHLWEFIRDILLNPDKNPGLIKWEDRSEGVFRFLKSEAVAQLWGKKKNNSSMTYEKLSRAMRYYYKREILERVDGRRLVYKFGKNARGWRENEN
The note with it: protein: recombinant; tags: N-terminal GST; dsDNA, one strand shown. An outline of the steps: as §1

For a further assay, the target named is SPI1 (Homo sapiens, UniProt P17947 1-270). As to conditions: protein: recombinant; tags: N-terminal GST; dsDNA, one strand shown. In a few lines:
as §1

The target in a further assay is SPIB (Homo sapiens, UniProt Q01892 1-262). As to conditions: protein: recombinant; tags: N-terminal GST; dsDNA, one strand shown. An outline of the steps:
as §1

The next assay addresses T6, ELK3 (Homo sapiens, UniProt P41970 1-407).
T6 sequence: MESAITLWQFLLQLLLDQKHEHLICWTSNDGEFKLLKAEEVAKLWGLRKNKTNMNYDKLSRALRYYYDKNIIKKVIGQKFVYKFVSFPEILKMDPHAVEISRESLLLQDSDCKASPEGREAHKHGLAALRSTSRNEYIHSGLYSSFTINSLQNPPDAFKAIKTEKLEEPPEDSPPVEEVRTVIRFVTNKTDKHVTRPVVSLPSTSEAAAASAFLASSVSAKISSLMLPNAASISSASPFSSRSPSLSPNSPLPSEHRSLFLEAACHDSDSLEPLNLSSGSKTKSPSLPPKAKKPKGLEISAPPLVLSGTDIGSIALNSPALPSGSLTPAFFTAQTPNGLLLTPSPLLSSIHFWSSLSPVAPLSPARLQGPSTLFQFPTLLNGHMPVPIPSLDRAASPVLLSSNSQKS
The note with it: protein: recombinant; tags: N-terminal GST; dsDNA, one strand shown. An outline of the steps: as §1

For a further assay, the target named is T7, FEV (Homo sapiens, UniProt Q99581 1-238).
T7 sequence: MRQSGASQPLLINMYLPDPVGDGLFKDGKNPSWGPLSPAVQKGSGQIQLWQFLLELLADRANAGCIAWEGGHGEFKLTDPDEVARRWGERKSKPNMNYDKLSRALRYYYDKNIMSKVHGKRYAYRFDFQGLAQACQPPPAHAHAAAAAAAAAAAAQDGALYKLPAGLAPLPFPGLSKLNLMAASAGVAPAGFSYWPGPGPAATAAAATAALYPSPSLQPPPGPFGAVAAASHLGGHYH
The note with it: protein: recombinant; tags: N-terminal GST; dsDNA, one strand shown. An outline of the steps: as §1

In a further assay the target is ETV5 (Homo sapiens, UniProt P41161 1-510). The note with it: protein: recombinant; tags: N-terminal GST; dsDNA, one strand shown. In a few lines: as §1
Chain of ETV5 (P41161 whole entry): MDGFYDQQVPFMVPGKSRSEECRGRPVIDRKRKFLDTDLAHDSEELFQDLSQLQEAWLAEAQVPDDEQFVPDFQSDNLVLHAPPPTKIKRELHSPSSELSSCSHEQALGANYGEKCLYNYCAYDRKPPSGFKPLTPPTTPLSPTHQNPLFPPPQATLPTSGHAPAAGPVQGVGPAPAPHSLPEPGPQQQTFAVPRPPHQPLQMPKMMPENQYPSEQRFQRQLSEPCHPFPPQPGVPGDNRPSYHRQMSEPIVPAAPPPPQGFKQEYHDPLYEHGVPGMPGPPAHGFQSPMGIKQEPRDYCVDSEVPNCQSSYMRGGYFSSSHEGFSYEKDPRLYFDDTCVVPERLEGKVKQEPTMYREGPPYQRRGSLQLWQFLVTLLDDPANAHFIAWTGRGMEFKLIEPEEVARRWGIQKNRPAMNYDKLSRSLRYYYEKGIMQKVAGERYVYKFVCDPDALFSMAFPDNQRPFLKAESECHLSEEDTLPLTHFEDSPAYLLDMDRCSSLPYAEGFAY
For another assay, the target named is HSF1 (Homo sapiens, UniProt Q00613 1-529). The note with it: protein: recombinant; tags: N-terminal GST; chain copies: 3; dsDNA, one strand shown. An outline of the steps: as §1
Chain of HSF1 (Q00613 whole entry): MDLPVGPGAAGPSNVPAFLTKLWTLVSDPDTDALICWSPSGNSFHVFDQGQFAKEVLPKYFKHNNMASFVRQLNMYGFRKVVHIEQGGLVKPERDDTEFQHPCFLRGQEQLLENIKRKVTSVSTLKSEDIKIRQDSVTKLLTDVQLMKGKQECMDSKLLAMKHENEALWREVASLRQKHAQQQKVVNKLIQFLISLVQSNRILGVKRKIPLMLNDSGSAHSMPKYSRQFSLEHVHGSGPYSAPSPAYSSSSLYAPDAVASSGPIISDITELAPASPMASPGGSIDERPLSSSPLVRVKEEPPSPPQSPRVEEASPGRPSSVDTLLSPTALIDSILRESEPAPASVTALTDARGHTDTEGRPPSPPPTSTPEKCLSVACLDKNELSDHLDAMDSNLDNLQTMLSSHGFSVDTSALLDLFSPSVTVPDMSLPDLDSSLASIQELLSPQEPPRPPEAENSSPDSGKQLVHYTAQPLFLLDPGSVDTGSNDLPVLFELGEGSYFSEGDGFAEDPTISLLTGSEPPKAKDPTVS
For a further assay, the target named is T8, SPIC (Homo sapiens, UniProt Q8N5J4 1-248).
T8 sequence: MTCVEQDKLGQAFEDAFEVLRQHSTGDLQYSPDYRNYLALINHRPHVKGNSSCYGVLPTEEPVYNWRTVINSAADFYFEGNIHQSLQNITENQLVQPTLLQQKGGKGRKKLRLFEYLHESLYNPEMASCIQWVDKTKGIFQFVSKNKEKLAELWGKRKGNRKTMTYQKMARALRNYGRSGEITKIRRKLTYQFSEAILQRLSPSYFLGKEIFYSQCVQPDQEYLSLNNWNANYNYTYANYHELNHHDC
As to conditions: protein: recombinant; tags: N-terminal GST; dsDNA, one strand shown. In a few lines:
as §1

Another assay deals with ELF4 (Homo sapiens, UniProt Q99607 1-663). The note with it: protein: recombinant; tags: N-terminal GST; dsDNA, one strand shown. In a few lines:
as §1

In a further assay the target is T9, ELK4 (Homo sapiens, UniProt P28324-2 1-405).
T9 sequence: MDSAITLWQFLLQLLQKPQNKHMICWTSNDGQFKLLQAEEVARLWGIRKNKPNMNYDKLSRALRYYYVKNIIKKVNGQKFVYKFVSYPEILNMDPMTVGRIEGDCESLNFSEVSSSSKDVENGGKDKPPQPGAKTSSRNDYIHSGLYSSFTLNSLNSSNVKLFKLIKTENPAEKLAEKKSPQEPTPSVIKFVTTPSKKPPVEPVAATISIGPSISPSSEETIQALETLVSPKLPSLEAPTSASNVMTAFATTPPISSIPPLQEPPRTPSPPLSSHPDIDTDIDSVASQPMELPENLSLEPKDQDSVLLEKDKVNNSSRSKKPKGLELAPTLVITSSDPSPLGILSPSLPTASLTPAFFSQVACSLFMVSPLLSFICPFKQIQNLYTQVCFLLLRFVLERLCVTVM
As to conditions: protein: recombinant; tags: N-terminal GST; dsDNA, one strand shown. In a few lines: as §1

In a further assay the target is T10, ETV2 (Homo sapiens, UniProt O00321 1-342).
T10 sequence: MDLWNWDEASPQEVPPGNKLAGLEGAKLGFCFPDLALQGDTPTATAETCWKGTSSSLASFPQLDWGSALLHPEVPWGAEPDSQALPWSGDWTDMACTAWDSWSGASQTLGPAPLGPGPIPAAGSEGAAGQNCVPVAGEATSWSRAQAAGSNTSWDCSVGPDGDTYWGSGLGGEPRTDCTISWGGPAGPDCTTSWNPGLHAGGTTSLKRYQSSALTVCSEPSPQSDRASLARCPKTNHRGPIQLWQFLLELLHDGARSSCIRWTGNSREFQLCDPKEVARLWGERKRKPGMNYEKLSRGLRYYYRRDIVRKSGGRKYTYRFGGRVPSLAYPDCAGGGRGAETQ
The note with it: protein: recombinant; tags: N-terminal GST; dsDNA, one strand shown. An outline of the steps:
as §1

Another assay deals with T11, ELF3 (Homo sapiens, UniProt P78545 1-371).
T11 sequence: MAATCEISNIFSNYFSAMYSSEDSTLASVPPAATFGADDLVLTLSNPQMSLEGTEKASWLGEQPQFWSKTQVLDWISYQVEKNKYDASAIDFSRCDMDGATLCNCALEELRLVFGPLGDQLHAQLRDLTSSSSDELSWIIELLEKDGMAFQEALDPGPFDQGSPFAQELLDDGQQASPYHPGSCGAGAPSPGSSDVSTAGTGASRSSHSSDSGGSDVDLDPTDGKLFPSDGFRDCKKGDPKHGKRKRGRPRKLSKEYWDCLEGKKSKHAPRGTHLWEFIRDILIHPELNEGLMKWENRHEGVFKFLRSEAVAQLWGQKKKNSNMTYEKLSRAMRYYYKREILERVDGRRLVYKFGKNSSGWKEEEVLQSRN
As to conditions: protein: recombinant; tags: N-terminal GST; dsDNA, one strand shown. In a few lines: as §1

The next assay deals with CRX (Homo sapiens, UniProt O43186 1-299). As to conditions: protein: recombinant; tags: N-terminal GST; dsDNA, one strand shown. An outline of the steps: as §1
Chain of CRX (O43186 whole entry): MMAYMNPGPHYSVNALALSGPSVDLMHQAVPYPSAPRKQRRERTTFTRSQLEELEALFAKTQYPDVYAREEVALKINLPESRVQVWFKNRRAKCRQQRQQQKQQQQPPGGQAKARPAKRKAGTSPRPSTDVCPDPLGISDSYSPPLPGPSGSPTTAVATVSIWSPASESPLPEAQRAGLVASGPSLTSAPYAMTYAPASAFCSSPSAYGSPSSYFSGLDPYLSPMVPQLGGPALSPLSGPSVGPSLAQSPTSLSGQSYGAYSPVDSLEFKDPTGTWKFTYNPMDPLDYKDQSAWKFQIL
In a further assay the target is ETV1 (Homo sapiens, UniProt P50549 1-477). The note with it: protein: recombinant; tags: N-terminal GST; dsDNA, one strand shown. In a few lines: as §1
Chain of ETV1 (P50549 whole entry): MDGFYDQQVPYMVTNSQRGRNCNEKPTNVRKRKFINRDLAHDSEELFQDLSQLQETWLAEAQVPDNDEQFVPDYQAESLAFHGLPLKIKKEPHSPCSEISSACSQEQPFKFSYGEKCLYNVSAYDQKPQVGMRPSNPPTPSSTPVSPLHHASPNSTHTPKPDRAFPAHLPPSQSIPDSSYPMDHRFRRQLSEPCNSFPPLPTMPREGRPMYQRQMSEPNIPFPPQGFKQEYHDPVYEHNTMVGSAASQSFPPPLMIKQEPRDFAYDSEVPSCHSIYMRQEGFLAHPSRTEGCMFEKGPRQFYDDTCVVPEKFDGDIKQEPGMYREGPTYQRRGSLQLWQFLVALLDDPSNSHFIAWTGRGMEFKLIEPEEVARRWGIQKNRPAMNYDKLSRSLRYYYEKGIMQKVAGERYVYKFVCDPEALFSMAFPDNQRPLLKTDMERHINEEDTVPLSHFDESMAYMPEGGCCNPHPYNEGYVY

Chain of SPIB (Q01892 whole entry): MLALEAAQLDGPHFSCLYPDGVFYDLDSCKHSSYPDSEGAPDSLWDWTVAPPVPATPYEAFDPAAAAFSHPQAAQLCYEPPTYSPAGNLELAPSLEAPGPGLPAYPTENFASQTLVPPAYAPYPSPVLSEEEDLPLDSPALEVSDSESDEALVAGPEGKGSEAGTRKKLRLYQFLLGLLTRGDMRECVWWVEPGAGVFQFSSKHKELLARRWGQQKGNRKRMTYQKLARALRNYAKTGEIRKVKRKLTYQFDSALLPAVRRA
Chain of ELF4 (Q99607 whole entry): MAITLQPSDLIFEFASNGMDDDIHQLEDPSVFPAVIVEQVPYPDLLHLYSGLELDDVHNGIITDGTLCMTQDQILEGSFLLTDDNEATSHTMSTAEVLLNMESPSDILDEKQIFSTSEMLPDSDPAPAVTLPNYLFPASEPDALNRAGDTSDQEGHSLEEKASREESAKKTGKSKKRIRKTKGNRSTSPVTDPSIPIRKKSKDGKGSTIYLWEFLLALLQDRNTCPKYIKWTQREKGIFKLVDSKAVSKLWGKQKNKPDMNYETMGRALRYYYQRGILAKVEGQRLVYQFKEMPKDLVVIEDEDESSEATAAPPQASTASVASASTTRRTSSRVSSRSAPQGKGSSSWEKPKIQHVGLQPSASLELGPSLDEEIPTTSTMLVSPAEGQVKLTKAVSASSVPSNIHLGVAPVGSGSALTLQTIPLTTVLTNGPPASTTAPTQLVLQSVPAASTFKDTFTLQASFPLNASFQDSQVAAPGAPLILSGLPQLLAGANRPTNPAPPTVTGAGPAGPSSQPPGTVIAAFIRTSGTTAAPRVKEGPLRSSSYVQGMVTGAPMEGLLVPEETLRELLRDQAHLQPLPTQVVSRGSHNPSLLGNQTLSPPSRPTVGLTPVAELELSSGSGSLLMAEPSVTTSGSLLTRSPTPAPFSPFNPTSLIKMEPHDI

ATCCAA: the binding signal with FLI1 was 1.15 fold enrichment (6-mer frequency, TF over GST control); in the assay with ELK1, 1.19 fold enrichment (6-mer frequency, TF over GST control); in the assay with GABPA it was 1.18 fold enrichment (6-mer frequency, TF over GST control); with ERG it was 1.09 fold enrichment (6-mer frequency, TF over GST control); with ELF1 it was 1.2 fold enrichment (6-mer frequency, TF over GST control); with EHF it was 1.1 fold enrichment (6-mer frequency, TF over GST control). Also, the binding signal with SPI1 was 1.11 fold enrichment (6-mer frequency, TF over GST control); with SPIB, 1.22 fold enrichment (6-mer frequency, TF over GST control); with ELK3, 1.14 fold enrichment (6-mer frequency, TF over GST control); with FEV it was 1.19 fold enrichment (6-mer frequency, TF over GST control); with ETV5 it was 1.13 fold enrichment (6-mer frequency, TF over GST control); with HSF1, 1.29 fold enrichment (6-mer frequency, TF over GST control). The binding signal with SPIC was 1.12 fold enrichment (6-mer frequency, TF over GST control); in the assay with ELF4, 1.23 fold enrichment (6-mer frequency, TF over GST control); in the assay with ELK4 it was 1.16 fold enrichment (6-mer frequency, TF over GST control); in the assay with ETV2 it was 1.09 fold enrichment (6-mer frequency, TF over GST control); in the assay with ELF3, 1.28 fold enrichment (6-mer frequency, TF over GST control); with CRX it was 1.63 fold enrichment (6-mer frequency, TF over GST control). In addition, in the assay with ETV1, the binding signal is 1.18 fold enrichment (6-mer frequency, TF over GST control).
